This excerpt belongs to a sample that is enriched for hits.
VCAM1 pot: enhances TNF alpha induced VCAM1 expression in HUVEC; HUVEC TNFa-stimulated VCAM-1 immunofluorescence, high-content imaging; scaled per plate to unstimulated/TNFa-only wells; activation, % at 2 µM; 93,000 compounds, 0.19% hits; AID 808;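 active = activation above the screen mean plus 3 SD, with well images confirming the hit on visual review, cut at about 28% in these data, passing the limit was not always enough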;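 note: signal is the number of cytoplasmic VCAM-1 stained grains per positive cell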
VCAM1 pot conf: potentiators of TNFa-induced VCAM1 expression, confirmation, imaging, HUVEC, triplicate retest. HUVEC TNFa-stimulated VCAM-1 immunofluorescence imaging. AID 1034. activation, % at 2 µM. shares compounds with VCAM1 pot. 230 tested, under 10 active;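 active = activation above 30% in triplicate retests at 2 µM, then confirmed by visual review of the well images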
Of the large screens only hits and unclear results are named; the others gave an inactive call (follow-up assays come after a bar, where shown).

O=C(CSc1cccs1)Nc1ccc2ccccc2c1	none
O=C(Nc1ccc2nsnc2c1)NC1CCCCC1	VCAM1 pot 57 | VCAM1 pot conf inactive
COC(=O)c1c(NC(=O)Cc2ccccc2)sc(C)c1C	none
CNc1nc(SCc2ccccc2)nc(N2CCOCC2)n1	none
O=C(Nc1ccc(-c2nc3cc(Cl)ccc3o2)cc1)C1CCCO1 (stereo not given)	none
CCc1noc(C)c1C(=O)Nc1sc(C(=O)N(C)C)c(C)c1C(=O)OC	none
CCn1c(=O)c2c(cnn2C)c2ccccc21	none
CCCCS/C(=C(/C#N)C(N)=O)c1cc2c([nH]1)CCCC2	none
CC(C)(C)NC(=O)C(c1ccccc1)N(C(=O)C1CSC(=O)C1)c1ccccc1 (stereo not given)	none
C=CCn1c(SC(C)C(=O)NC2(C#N)CCCCC2)nnc1-c1ccc(OC)cc1 (stereo not given)	none
Cc1ccc(S(=O)(=O)/N=C(\c2ccc(Cl)cc2)N2CCOCC2)cc1	none
O=S(=O)(CCc1nc2ccccc2s1)c1ccc2ccccc2c1	none
CC(C)C(=O)Nc1ccc(C(=O)NNC(=O)NC2CCCCC2)cc1	none
CCC(C)(C)n1nnnc1CN1CCC(O)(c2cccc(C(F)(F)F)c2)CC1	none
Cc1cc(S(=O)(=O)N(Cc2ccc(F)cc2)CC2CCCO2)ccc1-n1cnnn1 (stereo not given)	none
COc1ccc(CS(=O)(=O)/C(Cl)=C(/Cl)C(=O)Nc2ccc(OC)nc2)cc1	none
Cc1cc(NCc2ccccn2)ccc1Br	none
Cc1ccccc1-c1nc(CN2CCC(C(=O)NCCCN3CC(C)CC(C)C3)CC2)c(C)o1 (stereo not given)	none
O=C(Oc1ccc2ccccc2c1)c1ccccc1	none
COc1ccc(CCNC(=O)C2CCN(S(=O)(=O)N3CCCCCC3)CC2)cc1OC	none
CCOC(=O)c1c(-c2cccs2)csc1NC(=O)CCCC(=O)O	none
CC(C)Cn1c(SCC(=O)NC(=O)NC2CCCC2)nc2ccccc21	none
Cc1ccc(S(=O)(=O)N2CCOCC2)cc1C(=O)OCC(=O)N1CCc2ccccc2C1	none
CC(C)c1ccc(NC(=O)C(c2ccccc2)N2CCC3(CC2)OCCO3)cc1 (stereo not given)	none
CS(=O)(=O)N(Cc1ccco1)Cc1ccccc1Cl	none
O=[N+]([O-])c1ccc(NCCNc2ccc(Cl)nn2)cc1	none
Cc1cc(=O)oc2ccc(OCC(=O)N3CCC(C)CC3)cc12	none
CC(C)c1ccc(NC(=O)c2ccc(Br)o2)cc1	none
CC1CCCC(NC(=O)COC(=O)c2ccc3ccccc3n2)C1C (stereo not given)	none
Cc1nnc(NC(=O)c2cccc(F)c2)s1	none
CCC(CC)C(=O)NCCc1ccc(S(N)(=O)=O)cc1	none
Nc1ccc(Oc2ccc3nc(-c4ccccc4)c(-c4ccc([N+](=O)[O-])cc4)nc3c2)cc1	none
Cc1cccc(N2CCN(C(=O)NCc3ccc(Cl)cc3)CC2)c1	none
COc1cccc2c(=O)n(CC(=O)Nc3ccccc3F)ccc12	none
O=C(COC(=O)c1ccncc1)NC(=O)C1CCCCC1	none
CCCCNC(=O)CSc1nc2ccccc2c(=O)n1Cc1ccc2c(c1)OCO2	none
Cc1nn(-c2ccc3nnc(Br)n3n2)c(C)c1Br	none
CCOC(=O)C1C(=O)NC(N2CCCCC2)=NC1c1ccco1 (stereo not given)	none
COc1cc2cc(Br)cc(Br)c2nc1C	none
CCOC(=O)c1cc(CC)sc1NC(=O)Cc1ccccc1	VCAM1 pot 35 | VCAM1 pot conf inactive
CCCCc1c(C)nn(-c2nnc3c4ccccc4n(C)c3n2)c1C	none
CC(Nc1cc(=O)n(C)c(=O)[nH]1)c1ccccc1 (stereo not given)	none
CCC(=O)NC(Nc1cccc(C)n1)(C(F)(F)F)C(F)(F)F	none
CC1CCCC(NC(=S)Nc2ccc(SC(F)F)cc2)C1C (stereo not given)	none
NC(=O)c1c(NC(=O)Cc2cccs2)sc2c1CCC2	none
O=C(CCc1ccccc1)Nc1ccc(N2CCOCC2)c(Cl)c1	none
CCn1c(SCC(=O)N2CCN(c3cccc(Cl)c3)CC2)nc2ccccc2c1=O	none
COC(=O)c1sccc1NC(=O)c1ccc(Br)s1	none
CC(O)(CS(=O)(=O)Cc1ccccc1)C(=O)Nc1ccc(C(F)(F)F)cc1 (stereo not given)	none
COc1ccc(C(=O)c2ccc(N(C)C)cc2)c2ccccc12	none
CC1=[N+]([O-])C(C)(C)C(C)N(O)C1=O (stereo not given)	none
COc1ccc(C(C)(C)C)cc1S(=O)(=O)N1CCN(C)CC1	none
Cc1ccc(N(C)C(=O)N2CCN(S(=O)(=O)c3ccc(C)c(C)c3)CC2)cc1	none
CCN(c1ccccc1)S(=O)(=O)c1ccc(F)cc1C	none
Cc1cccc(-c2noc(CCc3ccccc3)n2)c1	none
COc1ccc(-c2c[n+]3c4n2CCCCC4=C(c2ccccc2)C3)cc1	none
CCOC(=O)c1cc(-c2ccccc2)sc1NC(=S)Nc1cccc(C)n1	none
COC(=O)c1ccc(CSc2nc(N3CCOCC3)c3c(c2C#N)CC(C)(C)OC3)o1	none
O=C(CCCCCN1C(=O)c2ccccc2C1=O)Nc1nccs1	none
COc1cc(/C=C(/C#N)C(=O)NCCc2c[nH]c3ccccc23)ccc1OCc1ccccc1F	none
CC(C)C(=O)Nc1nc2c(ncn2C2CC(O)C(CO)O2)c(=O)[nH]1 (stereo not given)	VCAM1 pot 30 | VCAM1 pot conf inactive
NC(=O)C1CCN(C(=O)CCSc2ccccc2)CC1	none
Cn1c(=O)cc(OCC(=O)NC2CCCCC2)c2ccccc21	none
Nc1ccccc1NC(=O)c1ccccc1	none
Cc1nc2ccccc2n1CC(O)COCC1CC=CCC1 (stereo not given)	VCAM1 pot inconclusive | VCAM1 pot conf inactive
c1cncc(-c2nc(-c3ccc4c(c3)OCO4)cs2)c1	none
COc1ccc2c(c1OC)C(=O)OC2Nc1ccccn1 (stereo not given)	VCAM1 pot 54 | VCAM1 pot conf inactive
CN(C)NC1CCS(=O)(=O)C1 (stereo not given)	none
O=C(CSc1ccc2nnc(-c3ccccc3)n2n1)N1CCN(c2ccccc2)CC1	none
Cc1nc(N2CCN(C(=O)c3ccc(Cl)cc3)CC2)c(C#N)c2c1COC(C)(C)C2	VCAM1 pot 50 | VCAM1 pot conf inactive
Cc1cccc(C(=O)Nc2ccccc2C(=O)OCc2c(C)noc2C)c1	none
Cn1c(-c2ccccc2)cnc1SCC(=O)NCc1ccco1	none
COc1ccc(NC(=O)CSc2nccc(C)n2)cc1	none
COc1cccc(S(=O)(=O)N2CCN(c3ccccc3F)CC2)c1	none
CC(C)NC(=O)CSc1nnc(-c2ccc(C(C)(C)C)cc2)n1C	VCAM1 pot inconclusive | VCAM1 pot conf inactive
CCOc1nc(-c2ccncc2)nc2ccccc12	VCAM1 pot 43 | VCAM1 pot conf inactive
CC1CCc2nn(CC(=O)Nc3c(F)cc(F)cc3Br)cc2C1 (stereo not given)	none
CC(C)(C)c1nn(-c2ccccc2)c2[nH]c(=O)c(CNCc3ccc4c(c3)OCO4)cc12	none
O=C(CN(Cc1ccc(F)cc1)S(=O)(=O)c1ccccc1)N1CCCCC1	none
COC(=O)C1=C(C)N(c2ccc(F)cc2)C(=O)C1	none
COc1ccc(S(=O)(=O)N2CCN(Cc3cccc(Cl)c3)CC2)cc1	VCAM1 pot inconclusive | VCAM1 pot conf inactive
CC1N/C(=C\C(=O)c2ccccc2)N(O)C1(C)C (stereo not given)	none
CCOC(=O)c1ccccc1-c1csc(NS(=O)(=O)c2ccc(Cl)cc2)n1	none

Screening data as filed in PubChem BioAssay.
